# Measured values published in ChEMBL document CHEMBL1157539, “Thousands of chemical starting points for antimalarial lead identification” (Nature, 2010).
# Legend:
# Format in all cases: functional
# Plasmodium falciparum [1] = experiment: GSK_TCMDC: Inhibition of Plasmodium falciparum 3D7 in whole red blood cells, using parasite LDH activity as an index of growth. Test compounds present at 2uM
# Plasmodium falciparum [2] = experiment: GSK_TCMDC: Inhibition of Plasmodium falciparum Dd2 in whole red blood cells, using parasite LDH activity as an index of growth. Test compounds present at 2uM
# HepG2 = experiment: GSK_TCMDC: Percent inhibition of human HepG2 cell line. Test compounds present at 10uM.
SMILES,Inhibition (Plasmodium falciparum [1]) [%],Inhibition (Plasmodium falciparum [2]) [%],Inhibition (HepG2) [%]
Cc1ccc(C(C)C)cc1CON1C(=N)N=C(N)NC1(C)C.Cl,94,92,66
O[C@H]1[C@H](OCc2ccc(-c3ccccc3)cc2)CC[C@@H]1N1CCCCC1,96,100,9
Cc1cccc2nc(-c3ccc(-c4ccc(CNCC5CCCO5)cc4)s3)[nH]c12.O=C(O)C(F)(F)F (configuration not stated),100,96,11
CCOc1ccc(C(=O)Nc2cc(Br)c3c(c2)CNCC3)cc1Br.Cl,96,21,18
CCN1C(=O)C(CC(=O)Nc2cccc(Cl)c2)N(Cc2ccc(OC)c(OC)c2)C1=S (configuration not stated),100,68,13
COc1ccc(-c2ccc(NC(=O)c3ccc(C#N)cc3)cc2)cc1CNC(C)C.O=C(O)C(F)(F)F,100,38,19
CCCCCCCCCCS(=O)(=O)N[C@H](COCc1cccc(Oc2ccccc2)c1)COP(=O)([O-])OC.[Li+],87,0,0
CS(=O)(=O)c1ccc2[nH]c(-c3cc(-c4cccc(F)c4)cnc3N)nc2c1.O=C(O)C(F)(F)F,100,71,33
COCCNCc1nc(-c2ccc3c(Nc4ccc(F)c(O)c4)ccnc3c2)cs1,100,99,0
CNC(=O)C1Cc2c([nH]c3ccc(Cl)cc23)C2(CCN(CCc3ccccc3)CC2)N1 (configuration not stated),98,16,2
CC1(C)N=C(N)N=C(N)N1OCCCc1ccccc1.Cl,96,94,64
CCn1cc(CN2CCCC(C(=O)Nc3ccc(-c4nc5ccccc5[nH]4)cc3)C2)cn1 (configuration not stated),100,26,8
Cl.N#Cc1ccc2c(c1)CCN(CCC1CCC(NC(=O)c3cccc(-c4ccc(F)cc4)c3)CC1)CC2 (configuration not stated),92,10,32
CO/C(=C\C=C\c1cc2cc(Cl)c(Cl)cc2[nH]1)C(=O)NCCCN1CCN(c2cccc(OCC(=O)Nc3ccccc3)c2)CC1,100,81,49
O=C(NCc1ccccc1)OC1CNCCC1c1ccc(C(O)Cc2ccccc2)cc1.O=C(O)C(F)(F)F (configuration not stated),87,5,8
CCCCNc1nc(NCCCC)c2c(C)c(Cc3ccccc3)c(NCCCC)nc2n1.Cl,95,84,69
O=C(Nc1cccc(CN2CCCN(Cc3cccc(O)c3)CC2)c1)c1cc2ccccc2s1.O=C(O)C(F)(F)F,100,75,15
O=C(Nc1cccc(-c2nn3ccccc3c2-c2ccnc(Nc3ccc(-c4cc[nH]n4)cc3)n2)c1)c1c(F)cccc1F,98,98,68
O=C(O)C(F)(F)F.O=C1CCCN1CCCNCc1cccc(-c2cccc(-c3nc4cc(C(F)(F)F)ccc4[nH]3)c2)c1,100,90,28
Cc1cc(Br)cnc1CCCCNc1cc(=O)c2ccccc2[nH]1.Cl,91,64,0
Cc1ccc(O)cc1Nc1ccnc2cc(-c3csc(CNCCN4CCOCC4)n3)ccc12,100,99,6
CC(C)(C)CNc1noc(-c2sccc2Br)n1,82,71,4
COc1cccc(Cc2c(C)nc3nc(N)nc(N)c3c2C)c1.Cl,95,1,65
Fc1ccc2[nH]c(-c3cccc(-c4ccc(CNCCc5ccncc5)cc4)c3)nc2c1.O=C(O)C(F)(F)F,99,100,44
CCCCNCc1ccc(-c2nc(CN(CCCn3ccnc3)C(=O)Nc3ccc(CC)cc3)cs2)cc1.O=C(O)C(F)(F)F,100,56,21
Cc1ccccc1C1CCN(C2CCC(NC(=O)/C=C/c3ccc(C(F)(F)F)cc3F)CC2)CC1 (configuration not stated),99,58,72
COc1cccc2c(Oc3ccccc3C)ccnc12,85,45,0
CCOc1cc2ncnc(Nc3ccc(OCc4ccccc4Br)c(OC)c3)c2cc1OCC.Cl,100,82,1
OC(c1ccccc1)C1CN(Cc2ccccc2)CCC1(O)c1ccccc1 (configuration not stated),91,82,4
